# Measurements from PubChem BioAssay (NCI).
# About 83,000 compounds went through this panel and 20% of them were active in at least one assay; those are over-represented in the sample as a whole.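 Method: cells in 96-well plates; compound added at one concentration; 48 h incubation; percent growth measured; values under 10 scored active.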 Calls of active or inactive are those of the source.
# Tested on: BT-549 breast
# Test: NCI-60 one-dose screen, 48 h (100 = growth as untreated, 0 = no growth, -100 = all killed)
# Details: 10 µM unless noted
row,SMILES,growth
1,CCOP1(=O)CC(C)=C(Cl)C(P(=O)(O)O)C1 (stereo not given),97.4% (inactive)
2,O=Nc1c(-c2c(O)[nH]c3cc(Br)ccc23)[nH]c2ccccc12,40% (inactive)
3,C=CCNC(=S)NNc1ccc([N+](=O)[O-])cn1,100% (inactive)
4,CCOC(=O)NNc1[nH]c(-c2ccc(OC)cc2)cc1C#N,101% (inactive)
5,C=CCC(CCC(CC=C)C(=O)OCC)C(=O)OCC (stereo not given),96.3% (inactive)
6,O=C(CCl)NC1c2ccccc2Oc2ccccc21,55.2% (inactive)
7,O=C(N/N=C\c1ccc(Cl)cc1)C(=O)N/N=C\c1ccc(Cl)cc1,95.4% (inactive)
8,C=C(NC(=O)[C@H](C(C)C)N(C)c1cccc2[nH]ccc12)C(=O)OC,95.3% (inactive)
9,COc1ccc(C2=NN(C(=O)c3cc(-c4ccc(C)cc4)nc4ccccc34)C(c3cc(-c4ccccc4)nn3-c3ccccc3)C2)cc1 (stereo not given),90.6% (inactive)
10,COc1ccc(C(=O)N2N=C(c3ccc(Br)cc3)CC2c2cn(-c3ccccc3)nc2-c2ccccc2)cc1 (stereo not given),87.7% (inactive)
11,CC(=O)O.[In],105% (inactive)
12,COc1ccc(NC(=O)/C=C(C)/C=C/C=C(C)/C=C/C2=C(C)CCCC2(C)C)cc1,96.2% (inactive)
13,CCOC(=O)CCCCCCCCC(=O)OCC,109% (inactive)
14,COC(=O)C(N)CC(C)C (stereo not given),97.9% (inactive)
15,O=C(/C=C1\C(=O)N(Cc2ccc([N+](=O)[O-])cc2)c2ccccc21)c1ccc(OCCN2CCCCC2)cc1,-80% (active)
16,Cc1ccc2c(O)c(O)cc(NC(C)CCCN)c2n1 (stereo not given),91.1% (inactive)
17,N/C(=N\O)c1ccncc1,98.3% (inactive)
18,COc1cc(/C=C/C(=O)c2ccc(F)cc2)ccc1OCCCCOc1cc2c(cc1OC)C(=O)N1CCCC1C=N2 (stereo not given),-49.9% (active)
19,COc1cc(-c2cc3cnccc3c3nc(N)c4ccncc4c23)cc(OC)c1OC,42.2% (inactive)
20,CC[n+]1c(C)ccc2cc(C)ccc21,95% (inactive)

row,SMILES,growth
1,O=C(/C=C/c1ccc(Br)cc1)c1ccccc1,95.8% (inactive)
2,CCN(CC)CCNc1ncnc2c1cnn2-c1ccc(Cl)cc1,95.1% (inactive)
3,C/C(=C\c1ccc2ccccc2c1)[N+](=O)[O-],64.4% (inactive)
4,Oc1ccccc1/C=N/N=C/c1c(O)ccc2ccccc12,77.8% (inactive)
5,CC(=O)CC(=O)OC/C=C(/C)CCC=C(C)C,102% (inactive)
6,COc1cccc2c1nc1cccc(OC)c1[n+]2[O-],32.9% (inactive)
7,COc1ccc(/C=C2\SC(=O)N(Cc3cc(=O)oc4ccc(OC)cc34)C2=O)cc1,77.4% (inactive)
8,CCCCCSc1ccc2nc(NC(=O)OCC)sc2c1,37.2% (inactive)
9,CCNc1nnc(COc2ccc(CNC(=O)CCCC/C=C/C(C)C)cc2OC)o1,102% (inactive)
10,CCCCCCCCCCN1CC2CCCCC2C1 (stereo not given),69% (inactive)
11,CCCCCCCCCCCCCCCC[n+]1cccc(C#N)c1,90.3% (inactive)
12,Nc1nc2c(c3ncncc13)C(c1cccc(C(F)(F)F)c1)Cc1ncncc1-2 (stereo not given),30.1% (inactive)
13,O=P(OCCCl)(OCCCl)C(O)c1ccccc1Cl (stereo not given),107% (inactive)
14,CCCCCCCCCCCCOC(=N)N(C)C,96.7% (inactive)
15,COC(=O)C(C(=O)OC)C(Br)C(Br)C(Br)c1ccccc1 (stereo not given),108% (inactive)
16,CCCCCCCCCC(C)NC(=O)CCl (stereo not given),88.8% (inactive)
17,CC1=C(C)C[C@]2(C(=O)O[C@H]3CCCC[C@@H]32)[S@](=O)C1,91.6% (inactive)
18,CCCCN(CCC)CCCCCCCCCCN1CCCc2ccccc21,89.6% (inactive)
19,CCCCCCCCCC[N+](C)(C)N,84.2% (inactive)
20,COc1ccc(-c2nnc(SCC(=O)Nc3ccc(C(=O)/C=C/c4cc(OC)c(OC)c(OC)c4)cc3)n2-c2ccccc2)cc1OC,-94.7% [100 µM] (active)
